ASM inhibitor = human S-ASM enzyme inhibition | 340,000 tested, 0.006% active | placental ASM, HMU-PC fluorogenic substrate, 60 min | P17405 | AID 504937 | Potency, µM (series often up to 57.5 µM), without a hit: top-dose activity change, negative = inhibition, most hits filed as inhibitors; note: potency is the fitted concentration of half-maximal effect
Target sequence (P17405 47-631 limits assumed): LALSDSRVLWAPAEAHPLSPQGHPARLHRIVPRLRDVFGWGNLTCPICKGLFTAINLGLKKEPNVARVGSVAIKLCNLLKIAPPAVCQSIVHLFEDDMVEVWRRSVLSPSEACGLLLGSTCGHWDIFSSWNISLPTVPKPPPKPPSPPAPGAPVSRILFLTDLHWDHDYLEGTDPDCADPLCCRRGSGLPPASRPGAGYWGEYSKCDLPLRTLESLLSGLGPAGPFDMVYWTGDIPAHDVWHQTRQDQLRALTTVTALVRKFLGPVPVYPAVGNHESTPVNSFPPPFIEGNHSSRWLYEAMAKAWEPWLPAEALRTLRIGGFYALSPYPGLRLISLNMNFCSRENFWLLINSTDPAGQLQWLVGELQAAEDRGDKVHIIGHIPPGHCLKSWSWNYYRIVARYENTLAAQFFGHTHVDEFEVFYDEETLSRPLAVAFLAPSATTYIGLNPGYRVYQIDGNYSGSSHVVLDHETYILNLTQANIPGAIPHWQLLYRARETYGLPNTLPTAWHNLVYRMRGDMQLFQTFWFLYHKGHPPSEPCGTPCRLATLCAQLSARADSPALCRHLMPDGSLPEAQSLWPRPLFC
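HMU-PC0 cleavage (9 uM final) by human placental ASM, 60 min at 37 °C following 10 min compound exposure at RT; stopped at pH 10, fluorescence Ex 386/Em 447 nm.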
SW480 rerep = DNA re-replication induction in SW480 cells; SW480 DNA re-replication, Hoechst DNA content imaging, 48 h; Potency, µM (series often up to 46.1 µM), for the others: at the highest dose re-replication activation, hits mostly activators; 340,000 tested, 1.8% active; note: potency is the fitted concentration of half-maximal effect; % of control where 0% means no effect; nearly all actives have a fitted effect of over 55% in size
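Quantitative HTS format with DMSO vehicle controls; 48 hr drug incubation at 37 C, then 40 min Hoechst staining and scanning imager measurement at 405 nm excitation.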
MCF10A rereplic = induces DNA re-replication in MCF 10a normal breast cells; AID 624296; Potency, µM (top dose mostly 46.1 µM), without a hit: at the top dose activity, positive = re-replication, most hits filed as activators; 350,000 tested, 2.9% active; MCF 10A DNA re-replication, Hoechst nuclear intensity, 48 h; note: potency is the fitted concentration of half-maximal effect; % of control where 0% means no effect; nearly all actives have a fitted effect of over 50% in size
KB-V1 MDR tox = KB-V1 MDR subline cytotoxicity. KB-V1 MDR cells viability, CellTiter-Glo, 72 h. Potency, µM (highest dose often 46.1 µM), most hits filed as cytotoxic. 400,000 tested, 3.4% active. AID 1347076; note: potency is the fitted concentration of half-maximal effect; % is set by controls: 0 for no effect and ±100 for the full control effect; nearly all actives have a fitted effect of over 60% in size
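Compound-treated KB-V1 multidrug-resistant cells, 72 h, 37 degrees C; viability by CellTiter-Glo. Fitted qHTS curves give the values.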
KB-3-1 tox = kills parental KB-3-1 adenocarcinoma cells; KB-3-1 viability, CellTiter-Glo ATP luminescence, 72 h; Potency, µM (highest dose often 46.1 µM), usual class: cytotoxic; 400,000 tested, 1.4% active; note: potency is the fitted concentration of half-maximal effect; % is set by controls: 0 for no effect and ±100 for the full control effect; nearly all actives have a fitted effect of over 60% in size
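Cytotoxicity measured as CellTiter-Glo luminescence after 72 h at 37 C. Compound titrations were pinned onto drug-naive KB-3-1 parental adenocarcinoma cells grown in DMEM with 10% FBS, and normalized data fitted to concentration-response curves.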
Giardia kill = kills Giardia lamblia; activity change, % at 7.66 µM, hits read low; Giardia lamblia trophozoite viability; 340,000 tested, 0.15% active; in the data active = activity change below about -80%; inconclusive = between about -30% and that limit;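 note: parasites exposed to compound for two days anaerobically before the ATP read; % is set by controls: 0 for no effect and ±100 for the full control effect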
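Trophozoite viability was measured as ATP-dependent luminescence, read 15-30 min after reagent addition. Before that, parasites at 100 cells/well were exposed to compounds for 48 h, anaerobically, at 37 deg C.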
An asterisk follows results filed as active; i = inactive; ? = inconclusive; / = no result shown; ! = a repeat was not active; [ ] = another dose, or the depositor's remark. Only some compounds are listed: those with a hit (about 6.9% of all), similar ones and a draw of the others. Unless noted, calls come from the whole dose curve; as a rule, active = well fitted curve in the direction sought with a large enough effect; inconclusive = small, poorly fitted or top-dose-only effect, or another doubt; inactive = no such curve, though single readings can be large; an effect the other way counts as inactive or inconclusive.

SMILES	ASM inhibitor	SW480 rerep	MCF10A rereplic	KB-V1 MDR tox	KB-3-1 tox	Giardia kill
COc1ccc(CCN2C(=O)c3oc4cc(C)cc(C)c4c(=O)c3C2c2ccc(F)cc2)cc1OC (configuration not stated)	/	/	/	i	i	/
COc1ccc(-c2nc(Cn3c(SCc4ccc(F)cc4)nc4ccncc43)c(C)o2)cc1OC	-19%	0%	3.7µM*	i	?	-11
O=C(Nc1cc(S(=O)(=O)N2CCCCC2)ccc1O)c1ccccc1NS(=O)(=O)c1ccc(F)cc1	-6%	30%	?	i	i	-13
COc1ccc(NC(=O)Cn2nnc(C(=O)NCCc3ccccc3)c2N)c(OC)c1	-1%	1%	1%	i	i	-22
Cn1c(=O)c2c(c3ccccc31)OC(=O)CC2c1ccccc1 (configuration not stated)	/	/	/	i	i	/
COCCNC(=S)Nc1ccc2nc(N3CCCC3)cc(C)c2c1	251%	-9%	27%	16µM*	i	-2
Cc1cc2ccccn2c1C(=O)c1ccc(C#N)cc1	-12%	1%	16%	?	?	-10
Cc1[nH]nc2c1C(c1ccccn1)N(c1ccc(Br)cc1)C2=O (configuration not stated)	4%	-7%	-4%	18µM*	i	5
Cc1ccc(CN(C)C(=O)c2ccccc2Oc2ccccc2)o1	4%	?	7%	21µM*	i	-5
COc1ccc(-c2csc(NC(=O)c3cc(C)on3)c2C#N)cc1OC	2%	3%	?	16µM*	i	2
COc1cc(CSc2ncc(CO)n2Cc2ccc(C)cc2)cc(OC)c1	/	/	/	i	i	/
COc1cccc(CNCC(O)(c2ccc(Cl)cc2)c2ccc(Cl)cc2)c1	-2%	?	?	15µM*	?	-13
COc1ccc(/C=C/C2=NNC(=O)CC2)cc1	-6%	-9%	1%	0.41µM*	1.5µM*	-17
CC(C)CC(c1nnnn1CC1CCCO1)N1CCN(c2cccc(Cl)c2)CC1 (configuration not stated)	-3%	?	?	i	?	0
Cc1cc(C)c2c(CC(=O)N3CCN(c4cccc(Cl)c4)CC3)coc2c1	/	/	/	?	i	/
Cc1nnc(NC(=O)C2CCN(C(=O)c3ccsc3)CC2)s1	/	/	/	i	i	-16
O=C1C2=C(Nc3ccccc3SC2c2ccc(C(F)(F)F)cc2)c2ccccc21 (configuration not stated)	/	/	/	16µM*	?	/
CN(C)C(=O)NC1c2ccccc2-c2ccccc21	3%	-17%	-7%	i	i	-15
Cc1ccc(-n2nc(C)c3c(C)cc(=O)n(CC(=O)Nc4cccc(C)c4C)c32)cc1	/	/	/	i	i	/
Cn1c(SCC(=O)N/N=C/C=C/c2ccccc2[N+](=O)[O-])nc2ccccc21	1%	-4%	-3%	i	i	5
CCOc1ccc(-c2cc(C)n3nc(C(=O)Nc4cc(Cl)ccc4O)cc3n2)cc1	/	/	/	i	i	/
Cc1cc2oc(C(=O)Nc3cccc(-c4nc5ccccc5o4)c3)c(C)c2cc1Cl	/	/	/	i	i	/
Cc1nn2c(C)c(C(=O)NC(C)(C)C)cnc2c1-c1ccc(F)cc1	/	/	/	i	i	/
Clc1cccc(-n2ncc3c(NCCC4=CCCCC4)ncnc32)c1	/	/	/	i	i	/
CCN(CC)c1ccc(-n2nc3cc(C)c(NC(=O)c4ccccc4F)cc3n2)cc1	/	/	/	?	i	/
SMILES	ASM inhibitor	SW480 rerep	MCF10A rereplic	KB-V1 MDR tox	KB-3-1 tox	Giardia kill
CN1CCN(c2ccc([N+](=O)[O-])cc2C(=O)c2ccc(Cl)cc2)CC1	-10%	8.2µM*	12µM*	4.6µM*	2.3µM*	-17
CCCc1ccc(-c2cc(C(=O)N/N=C/c3ccc([N+](=O)[O-])o3)c3ccccc3n2)cc1	-25%	7.1µM*	5µM*	8.2µM*	12µM*	-94*
O=C1Cc2cc(S(=O)(=O)N3CCN(c4ccc(Cl)cc4)CC3)ccc2N1	/	/	/	?	i	/
COc1ccc(CCNC(=O)/C=C/c2ccc(S(=O)(=O)N3CCOCC3)cc2)cc1	-1%	4.1µM*	8%	i	i	4
Cc1sc2nc(CSCC(=O)Nc3ccccc3C#N)[nH]c(=O)c2c1C	3%	7%	21%	21µM*	i	4
Cc1nn(-c2ccccc2)c(NC(=O)c2cccs2)c(-c2ccccc2)c1=O	3%	-3%	2%	i	i	-2
CCOC(=O)C1=C(COC(=O)CCNS(=O)(=O)c2ccc(C)c(C)c2)NC(=O)NC1C (configuration not stated)	1%	1%	-2%	i	i	-29
CCOc1cccc(NC(=O)C2CC(=O)N(CC)C(=Nc3ccc(F)cc3)S2)c1 (configuration not stated)	/	/	/	?	i	/
CCn1cc(C(=O)OCC(=O)Nc2cccc(S(=O)(=O)N3CCOCC3)c2)c(=O)c2ccc(C)nc21	0%	-14%	10%	8.2µM*	i	-6
CC1=CC(=NOC(=O)/C=C/c2ccccc2)C=C(C)C1=O	?	?	?	i	?	-12
Cc1nc(NC(=O)/C=C/c2ccco2)sc1C	7%	8.2µM*	?	?	4.1µM*	0
O=Cc1ccccc1-n1cncn1	1%	-2%	-1%	i	i	7
CCn1c(C)cc(C(=O)COC(=O)c2ccccc2[N+](=O)[O-])c1C	-3%	-4%	-7%	26µM*	i	?
COc1cccc(NC(=O)CSC2=Nc3ccccc3N=C(c3ccc(F)cc3)C2)c1	/	/	/	i	i	/
O=C(O)c1cccc(-n2cccc2/C=C2\NC(=O)N(Cc3ccc(F)cc3)C2=O)c1	35%	-6%	?	i	i	9
CCCN(C(=O)/C=C/c1ccc(S(=O)(=O)N(CC)CC)cc1)C1CCS(=O)(=O)C1 (configuration not stated)	0%	-5%	-5%	23µM*	i	-9
O=C(Nc1c(Cl)cc([N+](=O)[O-])cc1Cl)c1cc(Cl)ccc1O	/	/	/	?	0.73µM*	-16
Nc1ccc2nc(-c3ccccc3)sc2c1	i	?	26µM*	?	16µM*	?
COc1ccc(Cl)cc1NC(=O)C(C)Sc1nnc(C2CC2)n1C1CC1 (configuration not stated)	3%	-3%	2%	18µM*	i	3
COc1ccc(N2CCC(CNC(=O)Nc3ccc(Cl)cc3)C2)cc1 (configuration not stated)	-19%	-3%	3%	?	i	-5
COc1ccc(C2CC(c3ccccc3)=NN2C(=O)CN2CCN(Cc3ccccc3)CC2)cc1 (configuration not stated)	-5%	11%	-1%[9.22 µM]	23µM*	?	-19
N#Cc1c(NC(=O)CSc2nc3ccccc3s2)sc2c1CCCC2	-2%	-11%	?	16µM*	i	-5
Brc1ccc(OCc2ccccc2)c(CNCc2ccncc2)c1	-4%	?	?	16µM*	?	-5
Cc1ccc(-c2nc3cccnc3o2)cc1NC(=O)COc1ccc(C(C)(C)C)cc1	?	?	18µM*	?	?	2

Bioassay records deposited in PubChem by National Center for Advancing Translational Sciences (NCATS).
